Among all 5,500 compounds or so, about 2,000 (36%) were called active. Another 18% or so got no clear call; they are omitted. Some of the results follow. Values without a mark were called inactive. Cut-off read from the data, not from the text of the source: active = normalized growth mostly below about 0.91 (no sharp cut-off); inconclusive = no clear call, values can overlap the other calls; inactive = mostly above about 0.92.
Test: chemical genetic growth profiling, strain panel (AID 1159580);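 note: tested at 20 µM; growth read once vehicle control cultures reached saturation at 30 °C; 1 = growth at the plate median or of vehicle wells; lower values mean less growth of the strain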
Conditions: growth OD

## CC1(C)C=Cc2c(cc3occ(-c4ccc5c(c4)OCO5)c(=O)c3c2O)O1
S. cerevisiae deletion strains, locus YJL164C, strain tpk1, stronger effect = lower value
  normalized growth: 0.967
S. cerevisiae deletion strains, locus YJL166W, strain qcr8, stronger effect = lower value
  normalized growth: 0.943
S. cerevisiae deletion strains, locus YJL168C, strain set2, stronger effect = lower value
  normalized growth: 1.01
S. cerevisiae deletion strains, locus YJL187C, strain SWE1 (second series), stronger effect = lower value
  normalized growth: 0.92
S. cerevisiae deletion strains, locus YJL187C, strain SWE1, stronger effect = lower value
  normalized growth: 0.967
S. cerevisiae deletion strains, locus YJR075W, strain HOC1, stronger effect = lower value
  normalized growth: 0.996
S. cerevisiae deletion strains, locus YKL068W, stronger effect = lower value
  normalized growth: 1.02
S. cerevisiae deletion strains, locus YKL160W, strain elf1, stronger effect = lower value
  normalized growth: 1.02
S. cerevisiae deletion strains, locus YKL190W, strain CNB1, stronger effect = lower value
  normalized growth: 0.967
S. cerevisiae deletion strains, locus YKR001C, strain vps1, stronger effect = lower value
  normalized growth: 0.988
S. cerevisiae deletion strains, locus YKR026C, strain gcn3, stronger effect = lower value
  normalized growth: 0.983
S. cerevisiae deletion strains, locus YKR091W, strain srl3, stronger effect = lower value
  normalized growth: 0.981
S. cerevisiae deletion strains, locus YLL001W, strain dnm1, stronger effect = lower value
  normalized growth: 0.959
S. cerevisiae deletion strains, locus YLL026W, stronger effect = lower value
  normalized growth: 0.961
S. cerevisiae deletion strains, locus YLL041C, strain sdh2, stronger effect = lower value
  normalized growth: 0.993
S. cerevisiae deletion strains, locus YLR027C, strain aat2, stronger effect = lower value
  normalized growth: 0.943
S. cerevisiae deletion strains, locus YLR039C, strain RIC1, stronger effect = lower value
  normalized growth: 1.11
S. cerevisiae deletion strains, locus YLR058C, strain SHM2, stronger effect = lower value
  normalized growth: 0.933
S. cerevisiae deletion strains, locus YLR102C, strain apc9, stronger effect = lower value
  normalized growth: 1.03
S. cerevisiae deletion strains, locus YLR221C, strain rsa3, stronger effect = lower value
  normalized growth: 0.897 (active)
S. cerevisiae deletion strains, locus YLR258W, strain gsy2, stronger effect = lower value
  normalized growth: 0.963
S. cerevisiae deletion strains, locus YLR262C, strain YPT6 (second series), stronger effect = lower value
  normalized growth: 0.945
S. cerevisiae deletion strains, locus YLR262C, strain YPT6, stronger effect = lower value
  normalized growth: 1.14
S. cerevisiae deletion strains, locus YLR268W, strain sec22, stronger effect = lower value
  normalized growth: 0.943
S. cerevisiae deletion strains, locus YLR320W, strain mms22, stronger effect = lower value
  normalized growth: 0.917
S. cerevisiae deletion strains, locus YLR342W, strain FKS1, stronger effect = lower value
  normalized growth: 0.907 (active)
S. cerevisiae deletion strains, locus YLR357W, strain rsc2, stronger effect = lower value
  normalized growth: 0.905
S. cerevisiae deletion strains, locus YLR370C, strain arc18, stronger effect = lower value
  normalized growth: 0.978
S. cerevisiae deletion strains, locus YLR371W, strain rom2, stronger effect = lower value
  normalized growth: 0.92
S. cerevisiae deletion strains, locus YLR384C, strain iki3, stronger effect = lower value
  normalized growth: 0.976
S. cerevisiae deletion strains, locus YLR418C, strain cdc73, stronger effect = lower value
  normalized growth: 1.02
S. cerevisiae deletion strains, locus YML016C, strain PPZ1, stronger effect = lower value
  normalized growth: 0.954
S. cerevisiae deletion strains, locus YML032C, strain rad52, stronger effect = lower value
  normalized growth: 1
S. cerevisiae deletion strains, locus YML120C, strain ndi1, stronger effect = lower value
  normalized growth: 1.01
S. cerevisiae deletion strains, locus YML124C, strain tub3, stronger effect = lower value
  normalized growth: 1.02
S. cerevisiae deletion strains, locus YMR058W, strain fet3, stronger effect = lower value
  normalized growth: 0.676 (active)
S. cerevisiae deletion strains, locus YMR078C, strain ctf18, stronger effect = lower value
  normalized growth: 1.04
S. cerevisiae deletion strains, locus YMR125W, strain sto1, stronger effect = lower value
  normalized growth: 1.01
S. cerevisiae deletion strains, locus YMR129W, stronger effect = lower value
  normalized growth: 0.993
S. cerevisiae deletion strains, locus YMR205C, strain PFK2, stronger effect = lower value
  normalized growth: 0.971
S. cerevisiae deletion strains, locus YMR223W, strain ubp8, stronger effect = lower value
  normalized growth: 0.959
S. cerevisiae deletion strains, locus YMR231W, strain pep5, stronger effect = lower value
  normalized growth: 0.975
S. cerevisiae deletion strains, locus YMR263W, strain SAP30, stronger effect = lower value
  normalized growth: 1
S. cerevisiae deletion strains, locus YMR307W, strain GAS1, stronger effect = lower value
  normalized growth: 0.946
S. cerevisiae deletion strains, locus YNL067W, strain RPL9B, stronger effect = lower value
  normalized growth: 0.995
S. cerevisiae deletion strains, locus YNL071W, strain lat1, stronger effect = lower value
  normalized growth: 0.986
S. cerevisiae deletion strains, locus YNL209W, strain ssb2, stronger effect = lower value
  normalized growth: 0.738 (active)
S. cerevisiae deletion strains, locus YNL233W, strain BNI4, stronger effect = lower value
  normalized growth: 0.881
S. cerevisiae deletion strains, locus YNL248C, strain rpa49, stronger effect = lower value
  normalized growth: 0.963
S. cerevisiae deletion strains, locus YNL250W, strain rad50, stronger effect = lower value
  normalized growth: 1.06
S. cerevisiae deletion strains, locus YNL271C, strain bni1, stronger effect = lower value
  normalized growth: 1
S. cerevisiae deletion strains, locus YNL298W, strain CLA4, stronger effect = lower value
  normalized growth: 1.01
S. cerevisiae deletion strains, locus YNL307C, strain MCK1, stronger effect = lower value
  normalized growth: 1.02
S. cerevisiae deletion strains, locus YNL322C, strain KRE1 (second series), stronger effect = lower value
  normalized growth: 0.999
S. cerevisiae deletion strains, locus YNR049C, strain mso1, stronger effect = lower value
  normalized growth: 0.991
S. cerevisiae deletion strains, locus YNR052C, strain pop2, stronger effect = lower value
  normalized growth: 1
S. cerevisiae deletion strains, locus YOL012C, strain htz1
  normalized growth: 0.804
S. cerevisiae deletion strains, locus YOL147C, strain pex11, stronger effect = lower value
  normalized growth: 1.01
S. cerevisiae deletion strains, locus YOR001W, strain rrp6, stronger effect = lower value
  normalized growth: 0.93
S. cerevisiae deletion strains, locus YOR061W, strain CKA2, stronger effect = lower value
  normalized growth: 0.924
S. cerevisiae deletion strains, locus YOR069W, strain VPS5, stronger effect = lower value
  normalized growth: 0.96
S. cerevisiae deletion strains, locus YOR070C, strain gyp1, stronger effect = lower value
  normalized growth: 0.905 (active)
S. cerevisiae deletion strains, locus YOR080W, strain dia2, stronger effect = lower value
  normalized growth: 0.963
S. cerevisiae deletion strains, locus YOR083W, strain WHI5, stronger effect = lower value
  normalized growth: 0.928
S. cerevisiae deletion strains, locus YOR106W, strain vam3, stronger effect = lower value
  normalized growth: 0.907
S. cerevisiae deletion strains, locus YOR136W, strain idh2, stronger effect = lower value
  normalized growth: 1.03
S. cerevisiae deletion strains, locus YOR144C, strain elg1, stronger effect = lower value
  normalized growth: 1.02
S. cerevisiae deletion strains, locus YOR184W, strain ser1, stronger effect = lower value
  normalized growth: 0.971
S. cerevisiae deletion strains, locus YOR265W, strain rbl2, stronger effect = lower value
  normalized growth: 0.947
S. cerevisiae deletion strains, locus YOR270C, strain vph1, stronger effect = lower value
  normalized growth: 0.952
S. cerevisiae deletion strains, locus YOR290C, strain snf2, stronger effect = lower value
  normalized growth: 0.981
S. cerevisiae deletion strains, locus YOR316C, strain cot1, stronger effect = lower value
  normalized growth: 1.02
S. cerevisiae deletion strains, locus YPL051W, strain arl3, stronger effect = lower value
  normalized growth: 0.855 (active)
S. cerevisiae deletion strains, locus YPL055C, strain LGE1, stronger effect = lower value
  normalized growth: 0.871
S. cerevisiae deletion strains, locus YPL078C, strain atp4, stronger effect = lower value
  normalized growth: 1.02
S. cerevisiae deletion strains, locus YPL106C, strain sse1, stronger effect = lower value
  normalized growth: 0.901
S. cerevisiae deletion strains, locus YPL240C, strain hsp82, stronger effect = lower value
  normalized growth: 0.989
S. cerevisiae deletion strains, locus YPR119W, strain clb2, stronger effect = lower value
  normalized growth: 1.04
S. cerevisiae deletion strains, locus YPR141C, strain kar3, stronger effect = lower value
  normalized growth: 1.02
S. cerevisiae deletion strains, locus YPR163C, strain tif3, stronger effect = lower value
  normalized growth: 1.02
S. cerevisiae deletion strains, locus YPR167C, strain met16, stronger effect = lower value
  normalized growth: 0.967
S. cerevisiae deletion strains, strain wtn01, stronger effect = lower value
  normalized growth: 0.952
S. cerevisiae strains, strain wild type, stronger effect = lower value
  normalized growth: 0.889 (active)

From PubChem BioAssay AID1159580 (chemical genetic matrix, 2015)
